Inconclusive results are not listed. The source made the active and inactive calls. Calls follow the shape of the full dose curve.

Sequence of Peroxisome proliferator-activated receptor delta (Homo sapiens) (Q03181 whole entry, looked up): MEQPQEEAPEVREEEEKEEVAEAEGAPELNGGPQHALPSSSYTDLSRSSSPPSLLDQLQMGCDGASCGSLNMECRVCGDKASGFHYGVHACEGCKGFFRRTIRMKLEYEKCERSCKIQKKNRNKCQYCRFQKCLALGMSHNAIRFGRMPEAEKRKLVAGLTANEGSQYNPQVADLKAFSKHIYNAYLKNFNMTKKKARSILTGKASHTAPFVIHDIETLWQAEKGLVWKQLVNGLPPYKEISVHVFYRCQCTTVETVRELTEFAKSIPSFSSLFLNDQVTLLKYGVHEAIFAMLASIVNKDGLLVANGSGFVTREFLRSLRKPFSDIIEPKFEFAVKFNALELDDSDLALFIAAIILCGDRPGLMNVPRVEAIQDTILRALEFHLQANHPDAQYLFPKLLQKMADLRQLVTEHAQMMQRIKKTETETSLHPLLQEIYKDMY

The experiment has as its target Peroxisome proliferator-activated receptor delta (Homo sapiens) (UniProt Q03181). Nature of the experiment: qHTS assay for small molecule agonists of peroxisome proliferator-activated receptor delta signaling (AID 588534). Particulars: HEK293T PPARdelta-UAS-bla, beta-lactamase ratio, 18 h; series mostly up to 76.7 µM. Put shortly: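 Cells carrying a PPAR-delta beta-lactamase reporter were treated with compounds for 18 h at 37 °C in agonist mode. CCF4 fluorescence was read after 2 h; EC50 and efficacy from Hill fits.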
Background: In qHTS, concentration-response curves come from the screen itself.
As for `CCCCCCC=O`, the result was inactive.
Regarding `C=C(C)C(=O)OCC[N+](C)(C)C`, the result was inactive.
For `C/C=C/C=C/C=O`, the outcome was inactive.
Under `NS(=O)(=O)O` stands “inactive”; under `C=CC(=O)OCC(C)OCC(C)OCC(C)OC(=O)C=C` (centres undefined), “inactive”.
As for `CC(C)C(=O)OC(=O)C(C)C`, the result was inactive.
Turning to `CC1(C)C(=O)NC(=O)N1CO`, the result was inactive.
To `C=CC(=O)CC` belongs “inactive”.
For the compound `Cc1ccc(S(=O)(=O)NCl)cc1`, the outcome was inactive.
To `N[C@@H]1[C@@H](O)[C@H](O)[C@@H](CO)O[C@H]1O` belongs “inactive”; to `C=C(C)C(=O)OCCC[Si](OC)(OC)OC`, “inactive”.
To `COC(=O)c1ccccc1` belongs “inactive”; to `O=C(O)c1cc(Cl)cc(Cl)c1`, “inactive”; to `CC(C)(C)C1CCC(O)CC1` (centres undefined), “inactive”.
Under `CC(=O)c1ccc([N+](=O)[O-])cc1` stands “inactive”.
`C/C(C=O)=C/c1ccccc1`: the outcome was inactive.
Under `COC(=O)c1cccc(C(=O)OC)c1` stands “inactive”; under `CCCCN(CCCC)CCCC`, “inactive”.
`CCCCCCCC/C=C\CCCCCCCC(=O)OC`: the result was inactive.
For the compound `O=C(O)c1ccc(C(=O)O)c(C(=O)O)c1`, the result was inactive.
On to `COC(=O)c1ccccc1C(=O)O`, for which the result was inactive.
Under `CC(C)(C)c1ccc(OCC2CO2)cc1` (centres undefined) stands “inactive”; under `Brc1cc(Oc2cc(Br)c(Br)c(Br)c2Br)c(Br)c(Br)c1Br`, “inactive”.
Under `CCCCCCCCCCCCCCCCCC#N` stands “inactive”.
Under `CC1(N)CCC(C(C)(C)N)CC1` (centres undefined) stands “inactive”.
Take `O=C(O)c1ccc(C(=O)O)cc1`: the outcome was inactive.
To `CC/C=C/C#N` belongs “inactive”; to `Cc1c(N)cccc1Cl`, “inactive”; to `O=C(O)c1ccccc1C(=O)O`, “inactive”.
To `CCCCCCCCCCCCCO` belongs “inactive”; to `CC(=O)Nc1ccccc1C`, “inactive”; to `Fc1ccccc1`, “inactive”.
To `CCCCCCCCCCCCCCC(=O)OC` belongs “inactive”; to `Cc1ccccc1C(=O)O`, “inactive”; to `C/C=C(/C)C#N`, “inactive”.
As to `C=C(C)C(=O)OCCC[Si](Cl)(Cl)Cl`, the result was inactive.
To `C=C(C)C(=O)OCCOC(=O)C(=C)C` belongs “inactive”; to `COC(=O)c1c(Cl)nn(C)c1S(=O)(=O)NC(=O)Nc1nc(OC)cc(OC)n1`, “inactive”; to `CCCCCCN`, “inactive”.

These data come from PubChem BioAssay (NCATS).
